Laboratory results from PubChem BioAssay AID1159580 (chemical genetic matrix, 2015).
Where “and” joins values, the source holds several entries; their conditions need not be identical. Equal values may be shown once. Out of some 5,500 compounds screened, about 2,000 (36%) were called active. Another 18% or so got no clear call; they are omitted. Rule as the data show it: active = normalized growth mostly below about 0.91 (no sharp cut-off); inconclusive = no clear call, values can overlap the other calls; inactive = mostly above about 0.92. The list shows a part of the results.

Assay: chemical genetic growth profiling, strain panel (AID 1159580);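 also: tested at 20 µM; growth read once vehicle control cultures reached saturation at 30 °C; 1 = growth at the plate median or of vehicle wells; lower values mean less growth of the strain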
Conditions: S. cerevisiae deletion strains, growth OD

Measured: normalized growth

CC(=O)OC(C)C[N+](C)(C)C (stereo not given)
inactive: locus YAL013W, strain DEP1, hits give low values 1.02 and 1 | locus YAL021C, strain ccr4, hits give low values 1 | locus YAL026C, strain drs2, hits give low values 1 | locus YAL030W, strain snc1, hits give low values 1 | locus YAL040C, strain CLN3, hits give low values 0.999 | locus YBL061C, strain skt5, hits give low values 1.01 | locus YBR009C, strain hhf1, hits give low values 1 | locus YBR021W, strain FUR4, hits give low values 1.03 | locus YBR023C, strain chs3, hits give low values 1 | locus YBR171W, strain sec66, hits give low values 0.994 | locus YBR229C, strain ROT2, hits give low values 1.01 | locus YBR231C, strain swc5, hits give low values 0.991 | locus YBR279W, strain paf1, hits give low values 1 | locus YCL011C, strain gbp2, hits give low values 1.01 | locus YCL016C, strain dcc1, hits give low values 1.01 | locus YCL029C, strain bik1, hits give low values 1.01 | locus YCL061C, strain MRC1 (second series), hits give low values 1 | locus YCL069W, strain vba3, hits give low values 1 | locus YCR088W, strain abp1, hits give low values 1.01 | locus YDL005C, strain med2, hits give low values 1.02 | locus YDL035C, strain GPR1, hits give low values 1.03 | locus YDL040C, strain nat1, hits give low values 1 | locus YDL074C, strain BRE1, hits give low values 1.01 | locus YDL101C, strain DUN1, hits give low values 1 | locus YDL134C, strain PPH21, hits give low values 1.02 | locus YDL185W, strain tfp1, hits give low values 1.02 | locus YDL192W, strain arf1, hits give low values 1.02 | locus YDR001C, strain nth1, hits give low values 0.993 | locus YDR069C, strain doa4, hits give low values 0.988 | locus YDR101C, strain arx1, hits give low values 0.996 | locus YDR137W, strain rgp1, hits give low values 0.99 | locus YDR150W, strain NUM1, hits give low values 1.02 and 0.997 | locus YDR159W, strain sac3, hits give low values 1 | locus YDR162C, strain NBP2, hits give low values 1.05 | locus YDR195W, strain ref2 0.982 | locus YDR297W, strain sur2, hits give low values 1 | locus YDR318W, strain mcm21, hits give low values 1.01 | locus YDR334W, strain swr1, hits give low values 0.997 | locus YDR335W, strain msn5, hits give low values 0.998 | locus YDR363W, strain ESC2, hits give low values 0.965 | locus YDR388W, hits give low values 1.02 | locus YDR392W, strain spt3, hits give low values 1 | locus YDR502C, strain sam2, hits give low values 1.01 | locus YEL003W, strain gim4, hits give low values 1.01 | locus YEL037C, strain rad23, hits give low values 1 | locus YEL061C, strain CIN8 (second series), hits give low values 0.995 | locus YEL061C, strain CIN8, hits give low values 1.01 | locus YER002W, strain NOP16, hits give low values 0.981 | locus YER015W, strain faa2, hits give low values 0.988 | locus YER016W, strain bim1, hits give low values 0.994 | locus YER110C, hits give low values 1.02 | locus YER111C, strain swi4, hits give low values 1.01 | locus YER155C, strain BEM2 (second series), hits give low values 0.992 | locus YER155C, strain BEM2, hits give low values 1.01 | locus YER167W, strain BCK2, hits give low values 1.02 | locus YFR010W, strain ubp6, hits give low values 0.989 | locus YGL078C, strain dbp3, hits give low values 1.02 | locus YGL086W, strain mad1, hits give low values 1 | locus YGL167C, strain pmr1, hits give low values 1.01 | locus YGL173C, strain kem1, hits give low values 1 | locus YGL227W, strain vid30, hits give low values 0.986 | locus YGL240W, strain doc1, hits give low values 0.985 | locus YGL248W, strain PDE1, hits give low values 0.99 | locus YGL253W, strain hxk2, hits give low values 1 | locus YGR135W, strain pre9, hits give low values 1.06 | locus YGR252W, strain gcn5, hits give low values 1.04 | locus YHR013C, strain ard1, hits give low values 1.02 | locus YHR027C, strain rpn1, hits give low values 1 | locus YHR030C, strain SLT2, hits give low values 1.01 and 1.02 | locus YHR079C, strain IRE1 (second series), hits give low values 1.01 | locus YHR079C, strain IRE1, hits give low values 1 | locus YHR094C, strain hxt1, hits give low values 1.02 | locus YHR129C, strain ARP1, hits give low values 1 | locus YHR142W, strain chs7, hits give low values 1.01 | locus YHR200W, strain rpn10, hits give low values 1.02 | locus YIL066C, strain RNR3, hits give low values 1.02 | locus YIL073C, strain SPO22, hits give low values 1.13 | locus YIL125W, strain kgd1, hits give low values 1.01 | locus YIR030C, strain dcg1, hits give low values 1.01 | locus YJL092W, strain hpr5, hits give low values 0.993 | locus YJL095W, strain BCK1 (second series), hits give low values 1.01 | locus YJL095W, strain BCK1, hits give low values 1.02 and 1.03 | locus YJL115W, strain asf1, hits give low values 0.995 | locus YJL129C, strain trk1, hits give low values 0.987 | locus YJL134W, strain LCB3, hits give low values 1.01 | locus YJL154C, strain vps35, hits give low values 1.01 | locus YJL164C, strain tpk1, hits give low values 1.01 | locus YJL166W, strain qcr8, hits give low values 0.976 | locus YJL168C, strain set2, hits give low values 1.01 | locus YJL187C, strain SWE1 (second series), hits give low values 1.02 | locus YJL187C, strain SWE1, hits give low values 1.01 | locus YJR043C, strain POL32, hits give low values 1.02 | locus YJR066W, strain TOR1, hits give low values 0.985 | locus YJR075W, strain HOC1, hits give low values 1.02 | locus YKL009W, strain mrt4, hits give low values 1.04 | locus YKL068W, hits give low values 1.02 | locus YKL085W, strain MDH1 (second series), hits give low values 1.01 | locus YKL085W, strain MDH1, hits give low values 1.01 | locus YKL160W, strain elf1, hits give low values 0.987 | locus YKL190W, strain CNB1, hits give low values 1.02 | locus YKR001C, strain vps1, hits give low values 1.02 | locus YKR026C, strain gcn3, hits give low values 0.985 | locus YKR091W, strain srl3, hits give low values 0.996 | locus YLL001W, strain dnm1, hits give low values 0.97 | locus YLL026W, hits give low values 0.989 | locus YLL041C, strain sdh2, hits give low values 1.01 | locus YLR027C, strain aat2, hits give low values 0.989 | locus YLR039C, strain RIC1, hits give low values 1.06 | locus YLR058C, strain SHM2, hits give low values 1.01 | locus YLR102C, strain apc9, hits give low values 1 | locus YLR113W, strain HOG1, hits give low values 0.981 | locus YLR221C, strain rsa3, hits give low values 1 | locus YLR258W, strain gsy2, hits give low values 1 | locus YLR262C, strain YPT6 (second series), hits give low values 0.994 | locus YLR262C, strain YPT6, hits give low values 1.05 | locus YLR268W, strain sec22, hits give low values 1.01 | locus YLR320W, strain mms22, hits give low values 0.999 | locus YLR330W, strain CHS5, hits give low values 1.01 | locus YLR342W, strain FKS1 (second series), hits give low values 1.05 | locus YLR342W, strain FKS1, hits give low values 1 | locus YLR357W, strain rsc2, hits give low values 0.981 | locus YLR370C, strain arc18, hits give low values 1 | locus YLR371W, strain rom2, hits give low values 1.01 | locus YLR384C, strain iki3, hits give low values 0.996 | locus YLR418C, strain cdc73, hits give low values 1.06 | locus YML016C, strain PPZ1, hits give low values 0.999 | locus YML032C, strain rad52, hits give low values 1.01 | locus YML120C, strain ndi1, hits give low values 1 | locus YML124C, strain tub3, hits give low values 1.01 | locus YMR058W, strain fet3, hits give low values 0.991 | locus YMR078C, strain ctf18, hits give low values 1.02 | locus YMR125W, strain sto1, hits give low values 0.993 | locus YMR129W, hits give low values 0.993 | locus YMR205C, strain PFK2, hits give low values 1 | locus YMR223W, strain ubp8, hits give low values 1.07 | locus YMR231W, strain pep5, hits give low values 0.994 | locus YMR307W, strain GAS1, hits give low values 1.03 | locus YNL067W, strain RPL9B, hits give low values 1.02 | locus YNL071W, strain lat1, hits give low values 0.999 | locus YNL153C, strain GIM3, hits give low values 1.01 | locus YNL175C, strain NOP13, hits give low values 1.01 | locus YNL183C, strain NPR1, hits give low values 0.969 | locus YNL197C, strain WHI3, hits give low values 1 | locus YNL209W, strain ssb2, hits give low values 1 | locus YNL224C, strain SQS1, hits give low values 0.983 | locus YNL233W, strain BNI4, hits give low values 1.01 | locus YNL248C, strain rpa49, hits give low values 0.988 | locus YNL250W, strain rad50, hits give low values 1.05 | locus YNL271C, strain bni1, hits give low values 1.02 | locus YNL298W, strain CLA4, hits give low values 1.02 | locus YNL307C, strain MCK1, hits give low values 1.03 | locus YNL322C, strain KRE1 (second series), hits give low values 1.01 | locus YNL322C, strain KRE1, hits give low values 1.01 | locus YNR049C, strain mso1, hits give low values 1.01 | locus YNR052C, strain pop2, hits give low values 1.01 | locus YOL012C, strain htz1 1.09 | locus YOL147C, strain pex11, hits give low values 1.02 | locus YOR001W, strain rrp6, hits give low values 0.987 | locus YOR061W, strain CKA2, hits give low values 1.01 | locus YOR069W, strain VPS5, hits give low values 1.01 | locus YOR070C, strain gyp1, hits give low values 1 | locus YOR080W, strain dia2, hits give low values 1.01 | locus YOR083W, strain WHI5 (second series), hits give low values 1 | locus YOR083W, strain WHI5, hits give low values 0.977 | locus YOR106W, strain vam3, hits give low values 0.994 | locus YOR136W, strain idh2, hits give low values 1.01 | locus YOR144C, strain elg1, hits give low values 1.01 | locus YOR184W, strain ser1, hits give low values 1.02 | locus YOR231W, strain MKK1, hits give low values 0.947 | locus YOR265W, strain rbl2, hits give low values 1 | locus YOR270C, strain vph1, hits give low values 1.02 | locus YOR290C, strain snf2, hits give low values 0.989 | locus YOR316C, strain cot1, hits give low values 1.01 | locus YPL051W, strain arl3, hits give low values 0.999 | locus YPL055C, strain LGE1, hits give low values 1.02 | locus YPL078C, strain atp4, hits give low values 0.981 | locus YPL106C, strain sse1, hits give low values 1.01 | locus YPL240C, strain hsp82, hits give low values 1 | locus YPL241C, strain CIN2, hits give low values 1 | locus YPL256C, strain CLN2, hits give low values 1.03 | locus YPR119W, strain clb2, hits give low values 1.01 | locus YPR141C, strain kar3, hits give low values 1.01 | locus YPR163C, strain tif3, hits give low values 1.02 | locus YPR167C, strain met16, hits give low values 1.01 | strain wtn01, hits give low values 1
